# The campaign covered roughly 68,000 compounds. About 2,700 (4%) showed an effect of 50% or more. Only a selection was taken, and strong results are over-represented in it overall.
# System: Plasmodium berghei
# Assay: Screen against P. berghei liver stage (PbLuc), transformed with Luciferase, at 2uM
# Type: functional, HepG2
# Settings: tested at 2 uM
row,SMILES,INHIBITION
1,O=C(CC1CC1)NC[C@]12COC[C@H]1CN(c1ncccn1)C2,22.36%
2,CCc1nccn1C1CCCN(C(=O)c2ccc3nncn3c2)C1 (stereo not given),-32.49%
3,c1cnc(N2CCC3(CCN(Cc4cccnc4)CC3)CC2)nc1,45.82%
4,OC1(CN2CCOC(Cn3cccn3)C2)CCCCC1 (stereo not given),-1.88%
5,Cc1nc(C2CCCN2C(=O)c2ccc(F)cc2)ncc1C(N)=O (stereo not given),21.33%
6,N#Cc1c(Cl)nsc1N1CCN(CC2CC2)CC1,20.88%
7,CC(=O)Nc1cccc(OCCNC(=O)N(C)Cc2ccncc2)c1,-44.49%
8,Cc1nc(CCNC(=O)NCc2ccc(N(C)C)nc2)cs1,-16.42%
9,CC(C)Oc1cc(N2CCN(Cc3ccsc3)C(CCO)C2)nc(N)n1 (stereo not given),51.76%
10,Cc1cc(C)n(C2CCN(Cc3c(-c4cc(C)on4)nn(C)c3Cl)C2)n1 (stereo not given),-11.77%
11,CCCN(Cc1ccccc1O)S(=O)(=O)C(C)CC (stereo not given),17.48%
12,CCOC(=O)c1c(NC(=O)CN2CCN(C(C)=O)CC2)sc2c1CCC2,25.47%
13,CCN1CC2(CC1=O)CN(C(=O)c1cccs1)CCN(C(=O)N(C)C)C2 (stereo not given),-48.39%
14,N#Cc1cnc2cc(F)cc(F)c2c1NC1CCN(CC(N)=O)CC1,-22.63%
15,CCc1ccc(-c2cc(C(F)(F)F)nc(N3CCC(N)CC3)n2)cc1,16.36%
16,CCCOc1cc(C)ccc1NC(=O)NCCNC(C)=O,-3.26%
17,CC(CO)(NCc1noc(Cc2ccccc2)n1)C1CCCCC1 (stereo not given),-69.13%
18,Cc1c(Cl)c(C(=O)N2C[C@@H](C(=O)O)[C@H](c3cccnc3)C2)nn1C,69.71%
19,OC(c1ccccn1)C1CCN(Cc2cc3n(n2)CCNC3)CC1 (stereo not given),60%
20,CC(C)(C)CN1CCCC(O)(CN2CCc3[nH]ncc3C2)C1=O (stereo not given),-92.69%
21,COc1cc(NC(=O)c2ccc(CN3CC[C@H](O)C3)cc2)cc(OC)c1,20.71%
22,CCc1ncnc2c1CCN(Cc1nccs1)CC2,-6.83%

row,SMILES,INHIBITION
1,O=C(CCCc1nnc(-c2ccccc2)o1)N1CCN(CCO)CC1,36.65%
2,CC(C)CC(NC(=O)c1ccn(C)c(=O)c1)c1cccs1 (stereo not given),9.29%
3,CC(C)CCN1C[C@@H]2OCCN(c3ncc(F)cn3)[C@@H]2C1,29.74%
4,N#Cc1cc(CSCCN2CCOCC2)ccc1F,39.71%
5,COc1ccccc1C(NCc1ccc(SC)cc1)c1nccn1C (stereo not given),16.26%
6,CC(NCc1ccccn1)c1cc2c(cc1Br)OCCO2 (stereo not given),8.93%
7,CN(c1ccccc1)S(=O)(=O)c1cc2c(c(C(=O)O)c1)OCCO2,53.19%
8,CCc1cc(NCCC(F)(F)F)nc(N2CCOCC2)n1,35.15%
9,CN(CCc1ccccn1)c1cc(N2CCCCC2)ncn1,26.74%
10,Cc1noc(CNc2ccc(OC(F)F)cc2OC(F)F)n1,57.23%
11,CCc1ccc(C(=O)N2CCCN(Cc3csc(CC)n3)CC2)o1,50.61%
12,Cc1nc(C)n(CC2CN(CCOc3cccc(C#N)c3)CCO2)n1 (stereo not given),-5.15%
13,CN1CCC(N(CCc2ccccc2)C(=O)c2ccc(C#N)nc2)CC1,31.12%
14,Cc1cc(C)cc(CCC(=O)N(C)CCc2cn[nH]c2)c1,-4.26%
15,Cc1cc(C(=O)NCC(O)c2ccc(Cl)s2)c(C)o1 (stereo not given),57.75%
16,CCN(CC)[C@@H]1CN(C(=O)c2ccc(C#N)cc2)[C@@H]2CCCO[C@H]12,-58.31%
17,Cc1cc(N(C)C)nc(C2(C)CCCN2C(=O)c2cncnc2C)n1 (stereo not given),14.05%
18,COCCN(Cc1nccs1)C(=O)c1cc(-c2ccc(C)s2)n[nH]1,31.51%
19,Cc1ccc(CN2C[C@H](OCCN(C)C)[C@H]3COC[C@H]32)o1,15.36%
20,CCCC(=O)N1CCOC2(COCCN(CC(=O)NC)C2)C1 (stereo not given),43.03%
21,Cc1nn(Cc2ccc(C(=O)NCCCN3CCCC3=O)o2)c(C)c1Cl,26.37%
22,CN1CCC(N(C)C(=O)CSc2ccc(F)c(F)c2)C1=O (stereo not given),-15.11%

row,SMILES,INHIBITION
1,COCCN1C(=O)[C@@H]2CC[C@H]1CN(c1nccc(C)n1)C2,-1.56%
2,CS(=O)(=O)CCN1CCC(Nc2c(Cl)cccc2C#N)CC1,-23.01%
3,O=C(c1ccc(-n2ccnc2)cc1)N1CCCC(n2ccnc2)C1 (stereo not given),28.87%
4,C[C@H](NC(=O)C1CCCC1)c1nc2cc(-c3ccc(F)cc3)ncn2n1,39.48%
5,CC(=O)N1CCC(C(=O)NCc2ncc(-c3ccccc3)o2)CC1,45.67%
6,COCC(=O)N1CC2(CCN(c3ccccc3)C2)C1,-31.82%
7,CCC(C)(C)NC(=O)CN1C=Nc2ccccc2S1(=O)=O,51.94%
8,CCc1csc(C2CCCN(C(=O)c3ccc(=O)n(C)n3)C2)n1 (stereo not given),26.51%
9,COc1ncccc1C(=O)N1CCn2c(COCC3CC3)cnc2C1C (stereo not given),30.38%
10,CC(C)OC(=O)c1ccc(Cl)c(NC(=O)NCCN2CCOCC2)c1,50.94%
11,CN(C)CCCN1CC2(CCN(C(=O)C3(C)CCCCO3)CC2)OC1=O (stereo not given),-64.97%
12,Cc1nnc(NC(=O)NCc2ccc(F)cc2)s1,-12.41%
13,Cc1cc(C)n(C2CCCN(C(=O)c3ccc(N(C)C)nc3)C2)n1 (stereo not given),-35.65%
14,CSCC(=O)N(C)Cc1cnn(-c2ccc(F)cc2)c1,-9.65%
15,Cc1cc(C(=O)NC2CCN(CC(N)=O)CC2)nn1C(C)(C)C,61.06%
16,CN(C(=O)C1CCN(Cc2cnc3ccccn23)CC1)c1ccccc1,4.07%
17,Cc1c(C(=O)N2CC(=O)N(C)C2)nnn1-c1cccc2cccnc12,57.5%
18,CN1CCN(S(C)(=O)=O)Cc2cccnc21,58.97%
19,COCC(=O)N1CCC2(CCN(Cc3ccc(C)cc3)CC2)CC1,-4.2%
20,CC(CCN1CCC(n2cc(CCO)nn2)CC1)c1ccccc1 (stereo not given),30.89%
21,CCc1cc(CNC(=O)NCC(c2ccco2)N2CCCC2)[nH]n1 (stereo not given),42.11%
